The campaign covered roughly 17,000 compounds. About 75 (0.4%) were called active. This is one part of a sample in which actives are shown more often than they occur.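 Rule for the calls: active = compounds whose four printed spots each glow above background more than chance allows, each with a p-value under 7%; inactive = the rest.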

For this test, the system named is mutant tumor protein p53 (GST-tagged), Homo sapiens. The experiment in a line: small molecules binding GST-tagged mutant p53 – biochemical, small molecule microarray, anti-GST fluorescence, primary screen (AID 624136).
Take `C[C@@H]1CN([C@@H](C)CO)C(=O)c2cccc(NS(=O)(=O)c3ccc(F)cc3)c2O[C@H]1CN(C)C(=O)NC1CCCCC1`: the outcome was inactive.

`C[C@@H]1CN([C@H](C)CO)C(=O)c2cc(NS(=O)(=O)c3ccccc3)ccc2O[C@H]1CN(C)C(=O)Nc1ccc2c(c1)OCO2`: the compound was classed as inactive. To `COC(=O)C1(Cc2ccc(O)c(CC3OC3(C)C)c2)OC(=O)C(=O)C1c1ccc(O)cc1` (centres undefined) belongs “inactive”; to `C[C@H](CO)N1C[C@H](C)[C@H](CN(C)C(=O)Nc2ccc3c(c2)OCO3)Oc2ncc(Br)cc2C1=O`, “inactive”. To `C[C@@H]1CCCCO[C@@H](CN(C)S(=O)(=O)c2ccccc2)[C@H](C)CN([C@H](C)CO)C(=O)c2cc(NC(=O)CCC(F)(F)F)ccc2O1` belongs “inactive”; to `C[C@H]1CN([C@@H](C)CO)C(=O)Cc2cc(NC(=O)Nc3ccc4c(c3)OCO4)ccc2O[C@H]1CN(C)CC1CC1`, “inactive”; to `COc1ccc(C#Cc2ccc3c(c2)[C@]2(C(=O)N3)[C@H](C(=O)N3CCCCCCC3)[C@H]3C(=O)O[C@H](c4ccccc4)[C@H](c4ccccc4)N3[C@@H]2c2ccc(O)cc2)cc1`, “inactive”. As for `C[C@@H]1CCCCO[C@@H](CN(C)Cc2ccc(C(=O)O)cc2)[C@H](C)CN([C@@H](C)CO)C(=O)c2cc(NC(=O)Nc3ccc(C(F)(F)F)cc3)ccc2O1`, the call was inactive. To `C[C@H](CO)N1C[C@H](C)[C@H](CN(C)Cc2ccccc2)OCCCC[C@H](C)Oc2ccc(NC(=O)CCC(F)(F)F)cc2C1=O` belongs “inactive”; to `C[C@@H]1CCCCO[C@H](CN(C)C(=O)Nc2ccccc2)[C@H](C)CN([C@H](C)CO)C(=O)c2cc(N(C)C)ccc2O1`, “inactive”; to `CC(C)NC(=O)Nc1ccc2c(c1)C(=O)N([C@@H](C)CO)C[C@H](C)[C@@H](CN(C)C(=O)Nc1ccc(F)cc1)OCCCC[C@H](C)O2`, “inactive”. To `C[C@@H]1CN([C@H](C)CO)C(=O)Cc2cc(NC(=O)C3CC3)ccc2O[C@H]1CN(C)Cc1ccc2c(c1)OCO2` belongs “inactive”. To `CCO/C([O-])=N\c1c[n+](N2CCOCC2)no1` belongs “inactive”; to `Cc1ccc(C)c(S(=O)(=O)NC(C)C(=O)Nc2ccc(Br)cc2F)c1` (centres undefined), “inactive”; to `C[C@@H]1CN([C@@H](C)CO)C(=O)c2cccc(NS(=O)(=O)c3cn(C)cn3)c2O[C@H]1CN(C)Cc1ccc(Cl)c(Cl)c1`, “inactive”. In the case of `C[C@H](CO)N1C[C@H](C)[C@H](CN(C)S(=O)(=O)c2cn(C)cn2)Oc2c(NC(=O)c3ccncc3)cccc2C1=O`, the outcome was inactive. As for `COc1ccc(-c2cc(C(=O)N3CCCC3C(=O)O)c(C)o2)cc1OC` (centres undefined), the result was inactive. On to `Cc1cc(C(=O)Nc2cccc3c2O[C@@H](CN(C)Cc2ccc(C(=O)O)cc2)[C@H](C)CN([C@@H](C)CO)C3=O)n(C)n1`, for which the outcome was inactive. Turning to `COc1ccc(CN(C)C[C@H]2Oc3c(NC(=O)c4ccncc4)cccc3C(=O)N([C@H](C)CO)C[C@@H]2C)cc1`, the compound was classed as inactive. To `C[C@H](CO)N1C[C@H](C)[C@H](CN(C)C(=O)c2ccccc2)OCCCC[C@H](C)Oc2ccc(NS(C)(=O)=O)cc2C1=O` belongs “inactive”; to `C[C@@H]1CN([C@H](C)CO)C(=O)c2cccc(NS(=O)(=O)c3ccc(Cl)cc3)c2O[C@@H]1CN(C)CC1CC1`, “inactive”; to `COc1ccc(CN(C)C[C@H]2Oc3c(NS(=O)(=O)c4ccc(Cl)cc4)cccc3C(=O)N([C@H](C)CO)C[C@@H]2C)cc1`, “inactive”.

Consider `Cc1cc(C)cc(N2C(=O)CSC2c2cccc([N+](=O)[O-])c2)c1` (centres undefined), for which the compound was classed as inactive. The entry for `CCNc1nc(SCCOc2ccccc2)nc(N(C)C)n1` is “inactive”; for `COC(=O)c1c(C)n(CCNc2ccc([N+](=O)[O-])cc2)c2ccc(O)cc12` it is “inactive”. To `COc1ccc(NC(=O)Nc2ccc3c(c2)C(=O)N([C@H](C)CO)C[C@H](C)[C@@H](CN(C)S(=O)(=O)c2ccc(OC)cc2)OCCCC[C@H](C)O3)cc1` belongs “inactive”.

Consider `C[C@@H]1CN([C@@H](C)CO)C(=O)Cc2cc(NS(C)(=O)=O)ccc2O[C@H]1CN(C)C(=O)Nc1ccccc1`, for which the compound was called inactive. The entry for `O=C1O[C@@H](c2ccccc2)[C@@H](c2ccccc2)N2[C@@H](c3ccccc3OCCO)[C@]3(C(=O)Nc4ccccc43)[C@@H](C(=O)N3CCCCCCC3)[C@H]12` is “active”; for `COc1ccc(C#Cc2ccc3c(c2)[C@]2(C(=O)N3)[C@H](c3ccccc3OCCO)N3[C@H](c4ccccc4)[C@H](c4ccccc4)OC(=O)[C@H]3[C@@H]2C(=O)N2CCCCCCC2)cc1` it is “active”; for `CNC[C@H]1Oc2ccc(NC(=O)Nc3ccc4c(c3)OCO4)cc2CC(=O)N([C@H](C)CO)C[C@H]1C` it is “inactive”. To `COc1ccc(S(=O)(=O)Nc2ccc3c(c2)CC(=O)N([C@@H](C)CO)C[C@@H](C)[C@@H](CN(C)C)O3)cc1` belongs “inactive”; to `Cc1noc(C)c1NC(=O)Nc1ccc2c(c1)CC(=O)N([C@H](C)CO)C[C@@H](C)[C@@H](CN(C)Cc1ccncc1)O2`, “inactive”; to `C[C@@H]1CC[C@]2(C(=O)O)CC[C@]3(C)C(=CCC4[C@@]5(C)CC[C@H](O)[C@](C)(C(=O)O)C5CC[C@]43C)C2[C@]1(C)O` (some centres undefined), “inactive”. With `C[C@@H]1CN([C@@H](C)CO)C(=O)c2cccc(NC(=O)Nc3ccc(C(F)(F)F)cc3)c2O[C@@H]1CN(C)S(=O)(=O)c1cccs1`, the compound was called inactive.

`C[C@H](CO)N1C[C@H](C)[C@@H](CN(C)C(=O)Nc2ccc3c(c2)OCO3)Oc2ccc(NC(=O)NC3CCCCC3)cc2CC1=O`: the result was inactive. To `C[C@@H]1CN([C@H](C)CO)C(=O)c2cc(NC(=O)NC3CCCCC3)ccc2O[C@H]1CN(C)C(=O)Nc1ccccc1` belongs “inactive”; to `COc1ccc2nc(SCC(=O)Nc3ccc(I)cc3)[nH]c2c1`, “inactive”; to `C[C@H]1CCCCO[C@H](CN(C)C(=O)Nc2ccccc2)[C@@H](C)CN([C@@H](C)CO)C(=O)c2cc(NC(=O)CCC(F)(F)F)ccc2O1`, “inactive”.

As for `CC(Sc1nnc(N)s1)C(=O)Nc1cccc(Cl)c1` (centres undefined), the result was inactive.

With `C[C@H]1CN([C@@H](C)CO)C(=O)c2cccc(NS(=O)(=O)c3ccc(Cl)cc3)c2O[C@H]1CN(C)Cc1ccc2c(c1)OCO2`, the outcome was inactive.

With `C[C@H](CO)N1C[C@H](C)[C@H](CN(C)C)Oc2c(NC(=O)C3CCOCC3)cccc2C1=O`, the compound was called inactive.

Regarding `CC(C)NC(=O)N(C)C[C@H]1OCCCC[C@H](C)Oc2ccc(NC(=O)Nc3ccc(C(F)(F)F)cc3)cc2C(=O)N([C@H](C)CO)C[C@@H]1C`, the compound was classed as inactive. To `C[C@@H]1CCCCO[C@H](CN(C)Cc2ccccc2)[C@@H](C)CN([C@H](C)CO)C(=O)c2cc(NS(C)(=O)=O)ccc2O1` belongs “inactive”. The entry for `Cc1noc(C)c1S(=O)(=O)Nc1ccc2c(c1)C(=O)N([C@@H](C)CO)C[C@@H](C)[C@@H](CN(C)Cc1ccccc1)OCCCC[C@H](C)O2` is “inactive”. The entry for `C[C@H]1CN([C@@H](C)CO)C(=O)Cc2cc(NC(=O)NC3CCCCC3)ccc2O[C@H]1CN(C)S(=O)(=O)c1ccccc1` is “inactive”; for `COc1cc(C2OC(c3cc(OC)c(OC)c(OC)c3)C(C)C2C)cc(OC)c1OC` (centres undefined) it is “inactive”; for `C[C@@H]1CN([C@@H](C)CO)C(=O)c2cc(N(C)C)ccc2O[C@@H](C)CCCCO[C@H]1CN(C)Cc1ccncc1` it is “inactive”. `Cc1noc(C)c1S(=O)(=O)Nc1ccc2c(c1)CC(=O)N([C@@H](C)CO)C[C@@H](C)[C@H](CN(C)C)O2`: the compound was called inactive. The entry for `C[C@H](CO)N1C[C@H](C)[C@H](CN(C)C(=O)Nc2ccccc2)Oc2ccc(NC(=O)C3CC3)cc2CC1=O` is “inactive”.

Source of the values: PubChem BioAssay AID624136 (Broad Institute, 2012).
